From paper PMC4336329 (PLoS ONE, 2015)
Among all 310,000 compounds or so, about 14,000 (4.5%) showed an effect of 50% or more. The effect is printed as a negative number. The sample as a whole holds a higher share of strong results than the screen did.

biological target: human ether-à-go-go-related gene (hERG) potassium channel (human, UniProt Q12809); test: primary screen, population patch clamp on CHO cells stably expressing hERG; higher = less effect of the substance
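Note: peak tail current of the secondary pulse compared with the same well before compound.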

human ether-à-go-go-related gene (hERG) potassium channel, sequence (Q12809 whole entry, looked up): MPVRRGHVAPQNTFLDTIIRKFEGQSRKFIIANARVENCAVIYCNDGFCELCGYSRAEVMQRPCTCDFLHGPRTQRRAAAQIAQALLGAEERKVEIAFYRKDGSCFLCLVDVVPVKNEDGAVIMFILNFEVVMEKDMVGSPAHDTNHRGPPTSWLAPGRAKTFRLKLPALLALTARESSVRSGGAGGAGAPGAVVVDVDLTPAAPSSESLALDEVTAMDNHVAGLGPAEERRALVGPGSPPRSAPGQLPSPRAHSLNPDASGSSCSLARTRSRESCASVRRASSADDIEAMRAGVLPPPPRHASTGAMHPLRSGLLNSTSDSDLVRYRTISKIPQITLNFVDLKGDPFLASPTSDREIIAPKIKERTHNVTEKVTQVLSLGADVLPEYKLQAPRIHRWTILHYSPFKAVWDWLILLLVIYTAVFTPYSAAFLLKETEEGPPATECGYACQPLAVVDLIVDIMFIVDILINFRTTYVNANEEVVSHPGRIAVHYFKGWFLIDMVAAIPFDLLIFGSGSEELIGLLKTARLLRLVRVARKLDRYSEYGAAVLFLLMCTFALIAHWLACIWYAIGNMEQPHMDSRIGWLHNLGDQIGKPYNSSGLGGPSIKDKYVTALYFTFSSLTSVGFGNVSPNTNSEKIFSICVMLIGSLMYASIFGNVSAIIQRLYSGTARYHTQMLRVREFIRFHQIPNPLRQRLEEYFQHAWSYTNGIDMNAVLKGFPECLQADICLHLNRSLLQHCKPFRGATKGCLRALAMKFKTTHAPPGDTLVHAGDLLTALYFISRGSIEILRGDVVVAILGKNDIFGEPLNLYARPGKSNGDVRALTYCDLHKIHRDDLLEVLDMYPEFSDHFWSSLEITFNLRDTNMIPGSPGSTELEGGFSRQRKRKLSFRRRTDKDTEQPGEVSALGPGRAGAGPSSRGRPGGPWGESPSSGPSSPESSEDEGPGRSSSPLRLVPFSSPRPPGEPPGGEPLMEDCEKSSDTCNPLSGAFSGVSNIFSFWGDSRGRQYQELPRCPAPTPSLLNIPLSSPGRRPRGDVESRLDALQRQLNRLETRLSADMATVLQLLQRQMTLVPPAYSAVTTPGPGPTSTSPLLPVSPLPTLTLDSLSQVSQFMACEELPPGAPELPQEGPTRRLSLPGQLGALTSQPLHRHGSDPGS

Row | Structure (SMILES) | hERG current change (%, negative = inhibition) at 10uM [%]
1 | CC(=O)c1cccc(OCc2cc(C(=O)NCCC3=CCCCC3)no2)c1 | 7.85
2 | O=C(N/N=C/c1cc([N+](=O)[O-])ccc1O)C(O)(c1ccccc1)c1ccccc1 | 4.13
3 | O=C(NC1CCCN(CCc2ccccc2)C1)c1c(F)cccc1F (stereo not shown) | -46.2
4 | Cc1csc(SC(C)C(=O)Nc2ccc3c(c2)OCCO3)n1 (stereo not shown) | 6.25
5 | O=C(NCc1ccco1)C1CCN(S(=O)(=O)c2ccc(-n3cnnn3)cc2)CC1 | -70.5
6 | CC(=O)Oc1ccc2nc(CN3C(=O)c4ccc([N+](=O)[O-])cc4C3=O)oc(=O)c2c1 | 10
7 | NC(=O)c1ccc(SCC(=O)OCC(=O)N2CCN(C(=O)c3ccco3)CC2)c([N+](=O)[O-])c1 | 23.3
8 | COc1ccccc1NS(=O)(=O)c1cccc(C(=O)NCC(c2ccccc2OC)N2CCCC2)c1 (stereo not shown) | -12.9
9 | CCOC(=O)c1cn2nc(Oc3ccc(C#N)cc3)ccc2n1 | -54.1
10 | CN(C)CCCN(C(=O)CCc1ccccc1)c1nc2ccc(Cl)cc2s1.Cl | -24.4
11 | COc1ccc(/C=N\NC(=O)c2ccccc2)cc1COc1ccc(F)cc1 | -0.876
12 | Cc1ccc(Nc2nnc(SCc3cc(=O)n4cc(C)ccc4n3)s2)cc1 | -36.6
13 | CCc1nnc(NC(=O)CCC(=O)NC2CCCCCC2)s1 | 3.71
14 | Cc1ccc(CSCCNC(=O)CN(c2cc(C)ccc2C)S(C)(=O)=O)cc1 | -23.5
15 | Cc1nnc(SCC(=O)Nc2cccc(N)c2)n1-c1ccccc1 | -10.1
16 | O=C(NCCCN1CCCC1)c1ccc2c(c1)N(Cc1ccccc1)CCS2 | -69.6
17 | O=C(Nc1ccc2snnc2c1)N1CCCCC1 | 11.9
18 | CCOC(=O)c1c(CN2CCN(C)CC2)n(C)c2cc(Br)c(OC)cc12 | -50.4
19 | CN(C)S(=O)(=O)N1CCc2ccc(NC(=O)c3ccc(C(F)(F)F)cc3)cc2C1 | 25.4
20 | CC(O)c1nc2ccccc2n1Cc1ccc([N+](=O)[O-])cc1 (stereo not shown) | -73.4
21 | CCCCc1nc(NCCO)c(C#N)c2c1CCCC2 | -15.7
22 | O=C(CSc1nnc(-c2ccccc2F)o1)N1CCNC1=O | -32.1
23 | CCNc1nc(CSc2ccccc2)nc2sc(C)c(C)c12 | 1.64

Row | Structure (SMILES) | hERG current change (%, negative = inhibition) at 10uM [%]
24 | CCOC(=O)C1CCCN(CCC(=O)Nc2cc(C)ccc2C)C1.Cl (stereo not shown) | -67.2
25 | CCC(CO)NCc1ccc2c(c1)n(C)c(=O)n2C.Cl (stereo not shown) | 17.4
26 | COc1ccc(OCCCCN(C)Cc2ccccc2)cc1.O=C(O)C(=O)O | -45.7
27 | O=C(NN1C(=O)c2ccccc2NC1c1ccc([N+](=O)[O-])o1)c1ccccc1 (stereo not shown) | -9.78
28 | CCN(CC)C(=O)C1CCC(CNS(=O)(=O)c2cccc3nsnc23)CC1 (stereo not shown) | 2.47
29 | Cn1cc(-c2nnnn2-c2ccccc2)c(=O)c2ccccc21 | -8.94
30 | CC(c1ccccc1)n1c(N2CCNCC2)nc2c1c(=O)[nH]c(=O)n2C (stereo not shown) | 6.32
31 | COc1ccc(S(=O)(=O)N2CCCCC2)cc1NC(=O)CCCOc1ccccc1 | -9.13
32 | COc1ccc2sc(-c3ccc(SC)cc3)c(C#CC(C)(C)O)c2c1 | 11.6
33 | COc1ccc(-n2c(SCc3ccc(C#N)cc3)nnc2-c2ccccn2)cc1 | -58.3
34 | Cc1ccc(C(=O)OC2CCOC2=O)cc1NC(=O)c1ccco1 (stereo not shown) | 0.0901
35 | COC(=O)C1=C(C(=O)c2ccc(C)cc2)C(c2ccc(OC)c(OC)c2)n2nnnc2N1 (stereo not shown) | 3.59
36 | O=C(CCc1ccccc1)N1CCN(c2ccc([N+](=O)[O-])cc2)CC1 | -73.1
37 | O=C(Nc1ccnn1C1CCN(C2CCOCC2)CC1)c1cccc(F)c1 | -1.9
38 | Nc1c(-c2ccccc2Cl)cnn1-c1cccc([N+](=O)[O-])c1 | -49.4
39 | Cc1cccc(Nc2nc(N)c([N+](=O)[O-])c(N3CCOCC3)n2)c1 | -37.1
40 | COc1ccc(S(=O)(=O)N(C)c2ccc(C(=O)NCc3ccco3)cc2)cc1OC | -9.43
41 | CSCCC(NS(=O)(=O)c1ccccc1)C(=O)OC(C)C(=O)Nc1ccc(Cl)cn1 (stereo not shown) | -58.8
42 | COc1ccc(C(=O)OCc2c(C)noc2C)cc1 | 12.9
43 | CC/C(=N\Nc1ccc([N+](=O)[O-])cc1[N+](=O)[O-])c1ccc(O)cc1 | 21.7
44 | Cc1ccc(S(=O)(=O)c2c(C)nn(C(C)(C)C)c2OC(=O)C(C)(C)C)cc1 | 15.6
45 | CCCCC1=CC2=CC(=O)C(C)(OC(=O)CC)C(=O)C2=CN1CCc1c[nH]c2ccccc12 (stereo not shown) | -3.97
46 | CCN(CC)S(=O)(=O)c1ccc(C(=O)NC(C)(C)C)cc1 | 19.1
